Results taken from PubChem BioAssay AID504834 (National Center for Advancing Translational Sciences (NCATS), 2011).
In all, about 320,000 compounds went through this assay and about 22,000 (6.9%) were called active. A call without a number means that no potency is given here. Not shown: some 27% with an inconclusive outcome. Calls follow the shape of the dose curve; as a rule, active = well fitted inhibition curve with a large enough effect; inconclusive = small, poorly fitted or top-dose-only effect, or another doubt; inactive = no such curve, though single readings can be large or run the other way. Many of the other results were omitted from the sample, so actives are more common in it than they were.
Potency is read from the fitted curve at half-maximal effect.

Test: Primary qHTS for delayed death inhibitors of the malarial parasite plastid, 96 hour incubation
Conditions: P. falciparum luciferase reporter growth; series mostly up to 28.7 µM
Summary of the method: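 Cell-based qHTS: luciferase-tagged P. falciparum in erythrocytes (2% hematocrit, 0.05% parasitemia final) incubated with compounds for 96 hours, 37 C, 5% CO2; luciferase detection reagent then added and luminescence measured.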
For `CCOC(=O)c1c(NC(=S)Nc2ccccc2C)sc2c1CCC2`, the Potency was “inactive”. In the case of `CCCCC/C=C/C1=CC(=O)C[C@H](c2ccc(Cl)cc2)C1`, the Potency is reported as “inactive”. In the case of `COc1cc(-c2n[nH]c(=S)n2Cc2ccccc2)cc(OC)c1OC`, the Potency is reported as “inactive”. With `CCc1nn(CCCC(=O)Nc2ccc(C)cc2C)c(=O)c2cc3occc3n12` the Potency was “inactive”. In the case of `CN(Cc1ccccc1)C(=O)c1ccc(NC2=NC3CS(=O)(=O)CC3S2)cc1` (stereo not drawn), the Potency is reported as “inactive”. For `CCCNC(=O)N1CCC(c2ccc3c(c2)OCO3)CC1`, the Potency was “inactive”. For `O=C(c1ccc(-n2cnnn2)cc1)N1CCN(C(c2ccccc2)c2ccccc2)CC1`, the Potency was 4.65 µM (active). In the case of `CCN1CCN(C(=O)c2ccc(CN(c3ccc(C)c(C)c3)S(C)(=O)=O)cc2)CC1`, the Potency is reported as 10.4 µM (active). In the case of `Cc1ccc(F)cc1NC(=O)c1ccc2c(c1)OCO2`, the Potency is reported as “inactive”. For `COc1ccc(C(=O)NCCn2nc(C)cc2C)cc1OC1CCN(C(C)=O)CC1`, the Potency was “inactive”. For `O=C(COC(=O)c1ccccc1)c1ccc2c(c1)OCCO2`, the Potency was “inactive”. For `C=CCNC(=S)N/N=C/c1ccc(C)s1`, the Potency was 4.65 µM (active). For `Cc1ccc(C(=O)NC2CCN(C(=O)Nc3ccc(F)cc3)CC2)cc1`, the Potency was “inactive”. In the case of `COC(=O)c1ccccc1N=Nc1c(C)[nH][nH]c1=O`, the Potency is reported as “inactive”. In the case of `O=C(O)CC(c1ccccc1F)N1Cc2ccccc2C1=O` (stereo not drawn), the Potency is reported as “inactive”. With `Oc1ccc(C2Nc3cccc4cccc(c34)N2)cc1` the Potency was 10.4 µM (active). For `COc1ccc(C)cc1Nc1n[n+](-c2ccccc2)c(-c2cccc(Cl)c2Cl)s1`, the Potency was 13.1 µM (active). For `Cc1ccc(C(=O)N2CC(=O)Nc3ccccc32)o1`, the Potency was “inactive”. With `CCOCCn1c(-c2ccccc2)nc2ccccc21` the Potency was “inactive”. For `Cc1cc(C(=O)OC(C)C(=O)NC2CCCCC2C)c(C)o1` (stereo not drawn), the Potency was “inactive”. In the case of `CCCCCc1c(C)nc(N2CCN(Cc3ccc4c(c3)OCO4)CC2)[nH]c1=O`, the Potency is reported as “inactive”. For `COc1cccc(C2CC(c3cccs3)=NN2C(=O)CSC2=NCCS2)c1OC` (stereo not drawn), the Potency was 6.57 µM (active). In the case of `O=C(CCn1c(SCC(=O)c2ccccc2)nc2ccccc2c1=O)NCc1ccc(F)cc1`, the Potency is reported as “inactive”. For `Cn1c(=O)[nH]c(=O)c2c1nc(CN(Cc1ccccc1)Cc1ccccc1)n2CCN1CCOCC1`, the Potency was “inactive”. With `O=C(CNC(=O)c1cccs1)N/N=C/c1cccc(Br)c1` the Potency was “inactive”. For `CCOc1cc(C(=O)N2CCc3cc(OC)c(OC)cc3C2)ccc1OC(F)F`, the Potency was 5.86 µM (active). With `N#C/C(=C\c1ccc(-c2cccc([N+](=O)[O-])c2)o1)C(=O)NCCN1CCOCC1` the Potency was 10.4 µM (active). With `CCn1c(CC(=O)Nc2ccccc2C)nnc1SCC(=O)NC1=NCCS1` the Potency was “inactive”. In the case of `O=C(CSc1nnnn1-c1ccc2c(c1)CCC2)Nc1ccc2c(c1)OCCO2`, the Potency is reported as 10.4 µM (active). For `Cc1cccc(C)c1NC(=O)CS(=O)CC(=O)N1CCN(c2ccccc2)CC1` (stereo not drawn), the Potency was “inactive”. For `O=C(O)c1ccc(N/N=C/c2cn(-c3ccccc3)nc2-c2cccs2)cc1`, the Potency was 0.465 µM (active). For `O=C(NCc1ccncc1)C(=O)NCc1ccco1`, the Potency was “inactive”. With `O=C(O)c1ccc(NC(=O)c2ccc(COc3ccc(Cl)cc3)o2)cc1` the Potency was “inactive”. With `Cc1cc(C)c2nc(N(CCN(C)C)C(=O)/C=C/c3cccs3)sc2c1` the Potency was 6.57 µM (active). With `CCCCCc1ccc(-c2cn(Cc3ccc4ccccc4c3)nn2)cc1` the Potency was “inactive”. In the case of `N#Cc1ccc(-c2ccc(F)cc2)nc1Sc1ccccc1`, the Potency is reported as “inactive”. With `CC(=O)OC(C(=O)NCCc1ccccc1)c1cccnc1` (stereo not drawn) the Potency was “inactive”. For `O=C(Cn1nnc(-c2ccccc2)n1)NC(=O)NC1CCCC1`, the Potency was “inactive”. For `O=C1NC(=O)C(CCc2ccccn2)(Cc2cccc(Cl)c2Cl)C(=O)N1c1ccc(Br)cc1` (stereo not drawn), the Potency was “inactive”. With `CCN(CC(=O)Nc1ccc(NC(C)=O)cc1)C(=O)C1CC(=O)N(Cc2ccc(C)cc2)C1` (stereo not drawn) the Potency was “inactive”. In the case of `CC(=O)Nc1nc2c(s1)C(=O)NCC(C)(C)C2`, the Potency is reported as “inactive”. For `CCOC(=O)c1ccccc1NS(=O)(=O)c1ccc(OC)cc1`, the Potency was “inactive”. In the case of `CC(=O)c1c(C)[nH]c(=S)c(C#N)c1-c1ccc(F)cc1`, the Potency is reported as “inactive”. With `CCN(CC)C(=O)C1CCC(C)(C(=O)O)C1(C)C` (stereo not drawn) the Potency was “inactive”. With `CCOc1ccc(-c2cc(C)[n+](CCN(CC)CC)c(-c3ccc(OCC)cc3)c2)cc1` the Potency was 0.37 µM (active). For `O=C(O)CSc1ccc(S(=O)(=O)N2CCCC2)cn1`, the Potency was “inactive”. In the case of `Cc1ccc(S(=O)(=O)NCCSC(C)(C)C)cc1`, the Potency is reported as “inactive”. For `C=CCN1CCN(C(=O)CCCc2ccccc2)CC1`, the Potency was “inactive”. With `O=C(CCC(=O)N/N=C/c1ccc(Br)o1)N/N=C/c1ccc(Br)o1` the Potency was “inactive”. In the case of `CC(=O)NN1C(=O)c2ccccc2NC1c1ccccc1` (stereo not drawn), the Potency is reported as “inactive”. In the case of `CCOc1ccc(-n2c(SCC(=O)OC)nc3sc4c(c3c2=O)CCN(C)C4)cc1`, the Potency is reported as 0.828 µM (active). In the case of `Cc1ccc(CN2CCNC(=O)C2CC(=O)NCc2csc(C(C)C)n2)cc1` (stereo not drawn), the Potency is reported as 11.7 µM (active). In the case of `O=C(OCC(=O)N1CCCC1=O)c1cc(S(=O)(=O)N2CCOCC2)ccc1Cl`, the Potency is reported as “inactive”. In the case of `CC1CCN(C(=O)c2ccc3c(c2)NC(=O)CN3)CC1`, the Potency is reported as “inactive”. With `COc1ccc(OC)c(NC(=O)c2ccc3c(c2)CCN3S(C)(=O)=O)c1` the Potency was “inactive”. For `O=C(Nc1ccccc1C(=O)N1CCCCC1)c1ccco1`, the Potency was “inactive”. For `CN(CC(=O)Nc1cccc(F)c1)C(=O)C1CSC2(C)CCC(=O)N12` (stereo not drawn), the Potency was “inactive”. For `COc1ccc(S(=O)(=O)N2CCOC2CNC(=O)C(=O)NCc2ccncc2)cc1OC` (stereo not drawn), the Potency was “inactive”. For `C=CCn1c(=O)c(C(=O)Nc2ncccc2O)c(O)c2ccccc21`, the Potency was “inactive”. With `COc1ccc(-n2nnnc2CNC(=O)c2ccc3ccccc3c2)cc1` the Potency was “inactive”. With `O=C(CN1C(=O)c2cccc3cccc1c23)Nc1ccccc1` the Potency was “inactive”. In the case of `Cc1cc(C)cc(C(=O)NCCN2CCOCC2)c1`, the Potency is reported as “inactive”. With `COc1ccc(Cl)cc1NS(=O)(=O)c1cccc(C(=O)NC2CCC(O)CC2)c1` (stereo not drawn) the Potency was “inactive”. With `CCOC(=O)C1(S(=O)(=O)c2ccccc2)CCN(Cc2ccccc2)CC1` the Potency was “inactive”. For `CCCNC(=O)c1cnc(-c2ccccc2)nc1-c1ccccc1`, the Potency was “inactive”. For `O=C(/C=C/Nc1ccc(S(=O)(=O)Nc2cnc3ccccc3n2)cc1)c1cccnc1`, the Potency was “inactive”. In the case of `CCOc1ccc(C2C(C#N)=C(N)N(N(C)C)C3=C2C(=O)CCC3)cc1` (stereo not drawn), the Potency is reported as “inactive”. For `COCCNC(=O)c1ccc(N2CCC3(CC2)OCCO3)c([N+](=O)[O-])c1`, the Potency was 14.7 µM (active). With `COc1ccccc1C1/C(=C(/O)c2ccc(C)cc2)C(=O)C(=O)N1Cc1ccco1` (stereo not drawn) the Potency was “inactive”. For `CCOC(=O)C1CCc2nc3ccccc3c(=O)n21` (stereo not drawn), the Potency was “inactive”. With `Cc1cc(NC(=O)Nc2ccc(Cl)cc2)n(-c2ccccc2)n1` the Potency was “inactive”. For `CC1CCN(S(=O)(=O)c2ccc(S(=O)(=O)NCc3ccco3)cc2)CC1`, the Potency was “inactive”. For `O=C(CSc1nc2ccccc2c(=O)n1CCCO)NC1CC1`, the Potency was “inactive”. With `CC1(C)CC(=O)CC2(C1)NCC(c1ccccc1Cl)c1c2[nH]c2ccccc12` (stereo not drawn) the Potency was 9.28 µM (active). In the case of `Cc1ccc(SCC(=O)Nc2ncc(C)s2)cc1`, the Potency is reported as “inactive”. With `COc1ccc(-c2nc(SCC(=O)N3CCCC3)n[nH]2)cc1` the Potency was “inactive”. In the case of `O=C(Cn1c(-c2cncs2)nc2ccccc21)NC1CCCC1`, the Potency is reported as 9.28 µM (active). In the case of `COc1ccccc1C(=O)NC(CCSC)C(=O)N1CCN(C/C=C/c2ccccc2)CC1` (stereo not drawn), the Potency is reported as 11.7 µM (active). For `CCCN(CC(=O)Nc1ccccc1OC)C(=O)CCC(=O)c1ccc(F)cc1`, the Potency was “inactive”. With `Cc1ccc(-c2nc(-c3cccnc3)sc2CC(=O)Nc2ccc(C)c(Cl)c2)cc1` the Potency was 11.7 µM (active). For `COc1ccccc1C(=O)N1C(CC(=O)Nc2ccccc2C)C(=O)NC2CCCCC21` (stereo not drawn), the Potency was “inactive”. For `CC1CCN(C(=S)NC(=O)c2ccccc2Br)CC1`, the Potency was “inactive”. In the case of `CCOc1ccc(S(=O)(=O)NCCSc2ccccc2)cc1`, the Potency is reported as “inactive”. In the case of `CC(C)(C)OC(=O)NC(Cc1ccccc1)C(=O)NC(CSC1CCCCO1)C(=O)NN` (stereo not drawn), the Potency is reported as “inactive”. With `CC1CCCCN1S(=O)(=O)c1ccc(S(=O)(=O)N(CC(=O)Nc2ccccc2)Cc2cccs2)cc1` (stereo not drawn) the Potency was 4.65 µM (active). In the case of `Cc1cccc(NC(=O)CSCC(=O)Nc2nnc(C3CC3)s2)c1`, the Potency is reported as “inactive”. With `CC(C)Oc1ccc(C(=O)NCC(=O)Nc2ccc3c(c2)CCC3)cc1` the Potency was “inactive”. For `Cc1cccc(NC(=O)CN2CCN(C(=O)C3CCN(C(=O)/C=C/c4ccccc4)CC3)CC2)c1C`, the Potency was “inactive”. For `O=C(NCc1cccnc1)Nc1cccc(NC(=O)NCc2cccnc2)c1F`, the Potency was “inactive”. For `O=C(NCCCN1CCOCC1)c1ccc([N+](=O)[O-])cc1[N+](=O)[O-]`, the Potency was “inactive”. In the case of `CC1CC(C)CN(C(=O)COC(=O)c2ccc3ncsc3c2)C1` (stereo not drawn), the Potency is reported as “inactive”. For `C/C(=N\NC(=O)c1ccc2ccccc2c1)c1cccnc1`, the Potency was “inactive”. In the case of `O=C(N/N=C\C1CC=CCC1)c1ccc(Br)o1` (stereo not drawn), the Potency is reported as “inactive”. With `CN(CCC(=O)Nc1cc(S(=O)(=O)N(C)C)ccc1Cl)CC(=O)Nc1ccc(F)cc1` the Potency was “inactive”. With `COc1ccc(NC(=O)C(CC(C)C)NC(=O)C2CCC(C)CC2)cc1` (stereo not drawn) the Potency was “inactive”. In the case of `CCOC(=O)Cn1c(SC)nc2sc3c(c2c1=O)CC(C)(C)OC3`, the Potency is reported as “inactive”. With `CC1(c2ccc(Cl)cc2Cl)NC(=O)N(CC(=O)Nc2cccnc2Cl)C1=O` (stereo not drawn) the Potency was “inactive”. In the case of `CCN(CC(=O)Nc1ccccc1C(=O)NC1CC1)Cc1cccs1`, the Potency is reported as “inactive”. For `CCSc1nc2sc3c(c2c(=O)n1-c1ccc(C)cc1)CCN(C)C3`, the Potency was 0.928 µM (active). In the case of `O=C(CCNC(=O)c1ccc(Br)cc1)Nc1cccc(S(=O)(=O)N2CCCCC2)c1`, the Potency is reported as “inactive”. For `COc1ccccc1NC(=O)CCC(=O)N1CC(C)Oc2ccc(C)cc21` (stereo not drawn), the Potency was “inactive”. For `O=S(=O)(c1cccs1)N1CCN(Cc2ccccc2)CC1`, the Potency was “inactive”. With `COCCN(C(=O)CSCc1ccc(C)cc1)c1c(N)n(CC(C)C)c(=O)[nH]c1=O` the Potency was “inactive”.
